From ChEMBL document CHEMBL2218924, “A broad activity screen in support of a chemogenomic map for kinase signalling research and drug discovery” (Biochem J, 2013)

Legend:
[1] = target: T1, Ephrin type-A receptor 3 (Homo sapiens) (UniProt P29320); conditions: at 10 µM
T1 sequence (whole entry): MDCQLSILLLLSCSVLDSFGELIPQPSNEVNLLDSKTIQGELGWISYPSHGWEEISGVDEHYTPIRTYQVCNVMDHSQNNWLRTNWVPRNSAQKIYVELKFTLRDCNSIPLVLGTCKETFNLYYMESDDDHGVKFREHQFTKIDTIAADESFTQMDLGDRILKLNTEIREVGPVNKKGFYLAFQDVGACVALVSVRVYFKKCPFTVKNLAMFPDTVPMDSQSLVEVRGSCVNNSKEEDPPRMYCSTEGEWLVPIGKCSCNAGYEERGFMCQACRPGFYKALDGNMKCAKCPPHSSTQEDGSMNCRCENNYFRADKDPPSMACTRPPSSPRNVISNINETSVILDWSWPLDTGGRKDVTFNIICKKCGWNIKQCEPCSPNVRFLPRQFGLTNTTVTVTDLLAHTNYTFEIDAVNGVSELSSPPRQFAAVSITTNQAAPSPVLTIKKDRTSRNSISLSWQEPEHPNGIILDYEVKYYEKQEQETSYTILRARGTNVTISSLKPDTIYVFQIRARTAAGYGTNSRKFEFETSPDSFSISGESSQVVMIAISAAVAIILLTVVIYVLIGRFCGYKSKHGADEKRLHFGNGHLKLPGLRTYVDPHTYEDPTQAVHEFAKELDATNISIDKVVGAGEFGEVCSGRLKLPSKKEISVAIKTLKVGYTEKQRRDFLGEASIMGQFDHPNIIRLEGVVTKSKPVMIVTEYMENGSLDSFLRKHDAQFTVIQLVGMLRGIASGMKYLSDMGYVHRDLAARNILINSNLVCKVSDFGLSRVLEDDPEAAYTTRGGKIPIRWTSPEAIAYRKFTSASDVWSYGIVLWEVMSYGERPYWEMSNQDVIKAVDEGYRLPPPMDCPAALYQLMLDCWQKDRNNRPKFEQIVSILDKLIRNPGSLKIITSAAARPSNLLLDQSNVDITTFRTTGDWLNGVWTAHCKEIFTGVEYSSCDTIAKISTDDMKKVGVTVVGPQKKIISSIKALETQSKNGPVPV

[2] = target: Ephrin type-A receptor 4 (Homo sapiens) (UniProt P54764); conditions: at 1 µM
[3] = target: Ephrin type-A receptor 4 (Homo sapiens) (UniProt P54764); conditions: at 10 µM
[4] = target: Ephrin type-A receptor 5 (Homo sapiens) (UniProt P54756); conditions: at 1 µM
[5] = target: Ephrin type-A receptor 5 (Homo sapiens) (UniProt P54756); conditions: at 10 µM
[6] = target: Ephrin type-A receptor 7 (Homo sapiens) (UniProt Q15375); conditions: at 1 µM
[7] = target: Ephrin type-A receptor 7 (Homo sapiens) (UniProt Q15375); conditions: at 10 µM
[8] = target: T2, Ephrin type-A receptor 8 (Homo sapiens) (UniProt P29322); conditions: at 1 µM
T2 sequence (whole entry): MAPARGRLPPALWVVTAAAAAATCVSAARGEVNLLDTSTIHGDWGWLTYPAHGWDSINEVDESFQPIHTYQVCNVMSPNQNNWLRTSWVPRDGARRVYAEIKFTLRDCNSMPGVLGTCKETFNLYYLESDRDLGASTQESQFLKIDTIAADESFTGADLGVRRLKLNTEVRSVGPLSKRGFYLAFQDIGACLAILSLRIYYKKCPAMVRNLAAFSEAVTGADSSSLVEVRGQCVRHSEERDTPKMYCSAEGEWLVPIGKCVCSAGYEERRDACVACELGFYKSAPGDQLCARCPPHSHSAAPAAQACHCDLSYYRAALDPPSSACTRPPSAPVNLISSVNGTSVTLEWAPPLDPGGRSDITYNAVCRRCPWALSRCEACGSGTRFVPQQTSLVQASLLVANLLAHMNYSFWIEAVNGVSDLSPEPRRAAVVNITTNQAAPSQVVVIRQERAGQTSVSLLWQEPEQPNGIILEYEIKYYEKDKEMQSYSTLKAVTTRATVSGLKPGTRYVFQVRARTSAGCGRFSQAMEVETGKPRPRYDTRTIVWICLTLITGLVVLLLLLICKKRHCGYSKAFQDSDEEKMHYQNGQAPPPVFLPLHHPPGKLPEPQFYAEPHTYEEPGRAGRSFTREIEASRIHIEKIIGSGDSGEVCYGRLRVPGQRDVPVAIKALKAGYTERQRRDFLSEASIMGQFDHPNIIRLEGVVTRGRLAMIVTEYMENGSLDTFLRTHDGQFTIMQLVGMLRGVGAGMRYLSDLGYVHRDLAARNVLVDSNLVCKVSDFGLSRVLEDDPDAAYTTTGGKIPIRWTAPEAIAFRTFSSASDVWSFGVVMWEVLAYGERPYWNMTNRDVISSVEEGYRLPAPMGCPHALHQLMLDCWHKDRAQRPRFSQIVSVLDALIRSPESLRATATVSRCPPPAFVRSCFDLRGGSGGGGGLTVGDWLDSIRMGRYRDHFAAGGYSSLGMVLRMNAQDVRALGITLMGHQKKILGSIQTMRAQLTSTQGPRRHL

[9] = target: T2, Ephrin type-A receptor 8 (Homo sapiens); conditions: at 10 µM
[10] = target: T3, Ephrin type-B receptor 1 (Homo sapiens) (UniProt P54762); conditions: at 1 µM
T3 sequence (whole entry): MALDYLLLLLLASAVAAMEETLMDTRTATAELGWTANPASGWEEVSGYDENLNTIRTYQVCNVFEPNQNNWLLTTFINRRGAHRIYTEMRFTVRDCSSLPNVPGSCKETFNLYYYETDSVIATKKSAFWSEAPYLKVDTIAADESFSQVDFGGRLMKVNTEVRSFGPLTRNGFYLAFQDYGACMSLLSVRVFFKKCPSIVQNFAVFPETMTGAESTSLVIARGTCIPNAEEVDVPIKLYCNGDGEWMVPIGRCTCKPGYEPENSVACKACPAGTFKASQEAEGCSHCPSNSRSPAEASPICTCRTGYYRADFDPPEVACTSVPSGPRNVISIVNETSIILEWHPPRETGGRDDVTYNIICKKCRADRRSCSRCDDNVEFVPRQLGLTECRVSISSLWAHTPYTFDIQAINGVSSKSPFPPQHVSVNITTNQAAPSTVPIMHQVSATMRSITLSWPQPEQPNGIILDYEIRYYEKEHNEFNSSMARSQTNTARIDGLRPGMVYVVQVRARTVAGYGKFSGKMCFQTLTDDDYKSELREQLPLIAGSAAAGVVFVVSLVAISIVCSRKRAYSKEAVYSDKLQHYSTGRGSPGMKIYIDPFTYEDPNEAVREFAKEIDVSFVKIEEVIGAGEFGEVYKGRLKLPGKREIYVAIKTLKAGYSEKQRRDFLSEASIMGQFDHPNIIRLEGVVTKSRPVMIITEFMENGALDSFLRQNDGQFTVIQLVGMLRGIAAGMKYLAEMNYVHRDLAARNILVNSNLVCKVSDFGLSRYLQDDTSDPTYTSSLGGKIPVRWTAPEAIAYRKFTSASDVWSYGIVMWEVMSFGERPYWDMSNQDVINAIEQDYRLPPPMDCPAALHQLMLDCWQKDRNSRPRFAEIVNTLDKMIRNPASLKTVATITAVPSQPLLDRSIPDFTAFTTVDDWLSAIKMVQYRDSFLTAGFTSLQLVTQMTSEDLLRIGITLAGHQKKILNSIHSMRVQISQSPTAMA

Sequence of Ephrin type-A receptor 4 (Homo sapiens) (P54764 whole entry): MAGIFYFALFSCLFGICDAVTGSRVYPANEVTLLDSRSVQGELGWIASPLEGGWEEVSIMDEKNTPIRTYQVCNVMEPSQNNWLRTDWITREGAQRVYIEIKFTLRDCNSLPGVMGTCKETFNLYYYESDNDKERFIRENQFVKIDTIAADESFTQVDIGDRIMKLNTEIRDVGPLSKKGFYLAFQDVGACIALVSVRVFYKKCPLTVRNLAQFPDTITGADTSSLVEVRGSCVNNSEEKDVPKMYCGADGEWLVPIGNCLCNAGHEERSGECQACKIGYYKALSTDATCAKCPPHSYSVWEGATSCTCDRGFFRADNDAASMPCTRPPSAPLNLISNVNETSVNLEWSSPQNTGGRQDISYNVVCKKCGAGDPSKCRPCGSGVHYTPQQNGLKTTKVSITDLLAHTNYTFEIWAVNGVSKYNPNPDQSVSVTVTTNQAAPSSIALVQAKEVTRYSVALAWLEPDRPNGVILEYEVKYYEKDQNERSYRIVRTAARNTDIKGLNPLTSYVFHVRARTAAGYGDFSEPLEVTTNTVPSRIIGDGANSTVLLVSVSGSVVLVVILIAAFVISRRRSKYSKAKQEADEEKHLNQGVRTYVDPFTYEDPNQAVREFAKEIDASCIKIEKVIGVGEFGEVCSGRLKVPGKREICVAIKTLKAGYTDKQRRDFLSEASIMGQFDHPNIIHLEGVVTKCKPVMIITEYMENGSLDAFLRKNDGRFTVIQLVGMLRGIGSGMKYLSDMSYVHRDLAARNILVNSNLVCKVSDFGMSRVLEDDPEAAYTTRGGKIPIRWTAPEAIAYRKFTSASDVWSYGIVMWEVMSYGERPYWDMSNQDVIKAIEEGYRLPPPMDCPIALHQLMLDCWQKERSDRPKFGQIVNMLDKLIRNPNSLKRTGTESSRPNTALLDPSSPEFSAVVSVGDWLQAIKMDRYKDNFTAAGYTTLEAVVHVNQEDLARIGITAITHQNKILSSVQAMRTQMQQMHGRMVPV
Sequence of Ephrin type-A receptor 7 (Homo sapiens) (Q15375 28-998 limits assumed): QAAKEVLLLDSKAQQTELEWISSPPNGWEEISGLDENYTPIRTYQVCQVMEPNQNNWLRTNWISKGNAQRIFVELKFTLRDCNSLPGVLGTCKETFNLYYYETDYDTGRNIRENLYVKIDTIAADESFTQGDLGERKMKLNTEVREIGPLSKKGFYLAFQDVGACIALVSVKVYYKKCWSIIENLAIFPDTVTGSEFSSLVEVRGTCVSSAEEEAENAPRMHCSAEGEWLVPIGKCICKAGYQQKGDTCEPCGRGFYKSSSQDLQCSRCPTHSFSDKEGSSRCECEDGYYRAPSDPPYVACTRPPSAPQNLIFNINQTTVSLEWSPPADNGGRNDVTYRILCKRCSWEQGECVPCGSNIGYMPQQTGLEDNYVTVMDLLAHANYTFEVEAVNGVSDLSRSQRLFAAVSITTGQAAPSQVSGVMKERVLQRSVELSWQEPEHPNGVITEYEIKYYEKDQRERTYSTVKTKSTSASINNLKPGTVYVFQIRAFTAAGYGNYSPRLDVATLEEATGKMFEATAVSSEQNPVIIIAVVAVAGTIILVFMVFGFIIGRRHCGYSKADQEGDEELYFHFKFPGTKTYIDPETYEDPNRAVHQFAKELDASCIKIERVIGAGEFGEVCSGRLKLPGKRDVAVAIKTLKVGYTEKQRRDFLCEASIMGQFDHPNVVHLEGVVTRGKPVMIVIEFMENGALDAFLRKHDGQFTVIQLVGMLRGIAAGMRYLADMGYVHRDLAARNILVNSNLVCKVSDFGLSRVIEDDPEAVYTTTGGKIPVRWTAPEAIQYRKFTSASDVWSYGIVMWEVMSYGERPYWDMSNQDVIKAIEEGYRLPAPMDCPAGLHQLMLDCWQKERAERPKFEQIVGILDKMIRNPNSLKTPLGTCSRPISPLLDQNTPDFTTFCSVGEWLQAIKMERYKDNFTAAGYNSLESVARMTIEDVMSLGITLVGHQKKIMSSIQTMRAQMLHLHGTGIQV
Sequence of Ephrin type-A receptor 5 (Homo sapiens) (P54756 whole entry): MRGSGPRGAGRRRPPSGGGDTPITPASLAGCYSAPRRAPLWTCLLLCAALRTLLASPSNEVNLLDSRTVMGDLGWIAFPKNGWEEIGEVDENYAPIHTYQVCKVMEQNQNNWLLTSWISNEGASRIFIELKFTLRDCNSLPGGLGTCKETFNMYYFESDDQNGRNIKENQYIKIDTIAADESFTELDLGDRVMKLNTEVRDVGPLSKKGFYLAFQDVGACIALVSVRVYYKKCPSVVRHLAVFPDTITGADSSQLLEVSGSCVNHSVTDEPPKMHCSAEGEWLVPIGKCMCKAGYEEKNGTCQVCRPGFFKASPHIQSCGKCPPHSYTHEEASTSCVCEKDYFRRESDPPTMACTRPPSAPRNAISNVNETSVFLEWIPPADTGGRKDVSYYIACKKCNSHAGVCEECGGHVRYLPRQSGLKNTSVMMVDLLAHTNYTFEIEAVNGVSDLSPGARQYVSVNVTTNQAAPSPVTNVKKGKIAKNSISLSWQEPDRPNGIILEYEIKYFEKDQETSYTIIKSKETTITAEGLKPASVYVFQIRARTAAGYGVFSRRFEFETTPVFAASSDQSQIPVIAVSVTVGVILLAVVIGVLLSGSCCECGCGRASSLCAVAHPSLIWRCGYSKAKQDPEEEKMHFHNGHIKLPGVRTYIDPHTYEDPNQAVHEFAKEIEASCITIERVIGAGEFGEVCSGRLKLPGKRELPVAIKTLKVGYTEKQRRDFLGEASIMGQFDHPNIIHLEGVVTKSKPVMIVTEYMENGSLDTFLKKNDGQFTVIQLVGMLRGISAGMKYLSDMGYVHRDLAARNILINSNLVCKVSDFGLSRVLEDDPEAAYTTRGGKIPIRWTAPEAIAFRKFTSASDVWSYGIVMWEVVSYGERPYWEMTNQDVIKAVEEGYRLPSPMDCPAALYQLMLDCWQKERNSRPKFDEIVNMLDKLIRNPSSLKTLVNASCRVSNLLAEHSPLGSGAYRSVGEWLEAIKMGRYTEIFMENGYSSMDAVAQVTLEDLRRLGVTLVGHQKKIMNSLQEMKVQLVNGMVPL

## COc1ccc(S(=O)(=O)N(CCO)c2ccccc2CN(C)C/C=C/c2ccc(Cl)cc2)cc1
[1]
  residual activity: 83%
[2]
  residual activity: 103%
[3]
  residual activity: 97%
[4]
  residual activity: 124%
[5]
  residual activity: 112%
[6]
  residual activity: 96%
[7]
  residual activity: 96%
[8]
  residual activity: 98%
[9]
  residual activity: 88%
[10]
  residual activity: 103%
